These results are taken from PubChem BioAssay (NCATS).

Experiment [1] in a line: qHTS assay for small molecule activators of the nuclear factor-kappa B (NF-kB) signaling pathway (AID 651749; active = well fitted activation curve with a large enough effect in the signal ratio; the % refers to the signal ratio; note: % of control where 0% means no effect). The conditions noted are these: NF-kB-bla ME-180 cells, beta-lactamase FRET ratio, 16 h; active compounds read high. In a few lines:
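Stably transfected ME-180 line; NF-kB response element upstream of beta-lactamase. Treatment: compound or DMSO, 16 hr. Detection: fluorescent FRET substrate.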
On the technique in general: Quantitative high-throughput screening tests each substance at several concentrations.

A short description of experiment [2]: qHTS assay for small molecule disruptors of the mitochondrial membrane potential - 5 hr assay (AID 651755; calls by dose curve; note: nearly all actives have a fitted effect of over 40% in size; note: potency is the fitted concentration of half-maximal effect). The conditions noted are these: JC-1-type ratio dye; series mostly up to 92.2 µM. In a few lines: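 HepG2, 2,000 cells/well, overnight attach; cpd or DMSO 5 hr, 37C/5% CO2; Mito-MPS 30 min 37C; fluor 490/535 + 540/590 nm.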
For experiment [3], the target named is Tumor necrosis factor (Homo sapiens) (UniProt P01375). Nature of the experiment: qHTS assay to identify small molecules that stimulate Tumor Necrosis Factor-alpha (TNF-alpha) secretion (AID 651757; active = well fitted curve in the direction sought with a large enough effect in the signal ratio; the % refers to the signal ratio; note: 0% is about no effect). Particulars: Human cells, HTRF 665/615 ratio; series mostly up to 92.2 µM. In a few lines:
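THP-1 cells were exposed to compounds for 17 hrs at 37 C, after which secreted TNF-alpha was measured by homogeneous HTRF (TR-FRET) using cryptate- and XL665-labeled anti-TNF-alpha antibodies, read after 3 hr at room temperature.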

A short description of experiment [4]: qHTS assay for environmental chemicals that activate the Aryl hydrocarbon Receptor (AhR) signaling pathway (AID 651777). For activation: % of control where 0% means no effect. Note: nearly all actives have a fitted effect of over 15% in size. Note: potency is the fitted concentration of half-maximal effect. Particulars: 1A2-DRE human hepatoma cells, luciferase, 24 h; activation: active compounds read high. An outline of the steps: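 Following a 24 hr incubation with test chemicals at 37 C and 5% CO2, 1A2-DRE human hepatoma cells received One-Glo reagent; after 30 min at room temperature, luciferase output reflected CYP1A2 induction via AhR.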

The target of experiment [5] is Peroxisome proliferator-activated receptor alpha (Homo sapiens) (UniProt Q07869). Nature of the experiment: qHTS assay for small molecule agonists of the peroxisome proliferator-activated receptor alpha (PPARalpha) signaling pathway (AID 651778). Note: % of control where 0% means no effect. The conditions noted are these: PathHunter PPARalpha complementation, chemiluminescence, 6 h; active compounds read high. In a few lines: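 Chemiluminescence from complemented enzyme reported PPARalpha activation in cells after 6 hr of compound treatment at 37 C. The detection reagent was incubated for 60 min at room temperature, and compounds were scored as agonists.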

Experiment [6] concerns the target Nuclear receptor ROR-gamma (Homo sapiens) (UniProt P51449). Nature of the experiment: qHTS assay for small molecule antagonists of the retinoid-related orphan receptor gamma (ROR-gamma) signaling pathway (AID 651802). Note: nearly all actives have a fitted effect of over 60% in size. Note: potency is the fitted concentration of half-maximal effect. Particulars: ROR-gamma antagonist cell reporter assay; series mostly up to 92.2 µM. An outline of the steps:
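CHO cells carrying TET-inducible ROR-gamma and an ROR response element–luciferase reporter were exposed to compound, then induced with doxycycline. After 16hr at 37C, luminescence was read; lower signal indicates antagonism.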

Experiment [7] in a line: qHTS assay to identify small molecules that stimulate interleukin-8 (IL-8) secretion (AID 651758; active = well fitted activation curve with a large enough effect in the signal ratio; the % refers to the signal ratio; note: 0% is about no effect). The conditions noted are these: HTRF ratio (665/615); series mostly up to 92.2 µM. An outline of the steps:
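Secreted IL-8 measured by TR-FRET sandwich (cryptate and XL665 antibodies) from THP-1 cells exposed to compound overnight (16 hrs, 37 C).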

Experiment [8] has as its target Tyrosine-protein kinase Yes (Homo sapiens) (UniProt P07947). The experiment can be described thus: qHTS for small molecule inhibitors of Yes1 kinase: Primary Screen (AID 686947).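 Note: plate controls were DMSO with enzyme for no effect and no-enzyme DMSO wells for full effect; nearly all actives have a fitted effect of over 60% in size.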 Particulars: Yes1 kinase biochemical qHTS inhibition; series mostly up to 76.9 µM. An outline of the steps:
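ADP-Glo luminescence readout; final 4 nM Yes1, 0.1 mM ATP, 0.3 mg/mL poly(E4Y), Tris pH 7.5, MgCl2, DTT, Brij-35. 20 min compound preincubation, 60 min reaction at RT. Normalized to DMSO wells with and without enzyme.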

The nature of experiment [9]: qHTS for small molecule inhibitors of Yes1 kinase: Counter Assay (AID 686950).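 Note: no kinase present so only ADP-Glo detection of a fixed ADP amount is tested; luminescence from ADP-Glo reporting ADP in a fixed ATP and ADP mixture; 0% = DMSO wells with ATP plus ADP and -100% = ATP-only wells without ADP.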 Particulars: series mostly up to 76.9 µM. An outline of the steps: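 Luminescence read-out from ADP-Glo quantifies a fixed ADP amount (0.02 mM ADP with 0.08 mM ATP) after 60 min at room temperature; signal is normalized between DMSO wells with ATP/ADP and with 0.1 mM ATP alone.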

The structures appear in SMILES notation. Values joined by “and” are separate entries in the source; they are usually repeats but may differ in a detail not shown here. Equal entries are not always repeated. Inconclusive results are not listed. Active and inactive are the calls of the source. Unless noted, calls come from the whole dose curve; as a rule, active = well fitted curve in the direction sought with a large enough effect; inconclusive = small, poorly fitted or top-dose-only effect, or another doubt; inactive = no such curve, though single readings can be large; an effect the other way counts as inactive or inconclusive.

Tumor necrosis factor (Homo sapiens), sequence (P01375 whole entry, looked up): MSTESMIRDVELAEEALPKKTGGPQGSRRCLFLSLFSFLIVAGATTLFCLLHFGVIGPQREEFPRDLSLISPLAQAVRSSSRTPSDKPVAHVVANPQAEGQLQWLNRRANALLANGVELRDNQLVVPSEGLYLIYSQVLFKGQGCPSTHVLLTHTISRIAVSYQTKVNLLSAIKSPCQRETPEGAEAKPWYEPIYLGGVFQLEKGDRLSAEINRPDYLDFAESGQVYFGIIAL
Nuclear receptor ROR-gamma (Homo sapiens), sequence (P51449 whole entry, looked up): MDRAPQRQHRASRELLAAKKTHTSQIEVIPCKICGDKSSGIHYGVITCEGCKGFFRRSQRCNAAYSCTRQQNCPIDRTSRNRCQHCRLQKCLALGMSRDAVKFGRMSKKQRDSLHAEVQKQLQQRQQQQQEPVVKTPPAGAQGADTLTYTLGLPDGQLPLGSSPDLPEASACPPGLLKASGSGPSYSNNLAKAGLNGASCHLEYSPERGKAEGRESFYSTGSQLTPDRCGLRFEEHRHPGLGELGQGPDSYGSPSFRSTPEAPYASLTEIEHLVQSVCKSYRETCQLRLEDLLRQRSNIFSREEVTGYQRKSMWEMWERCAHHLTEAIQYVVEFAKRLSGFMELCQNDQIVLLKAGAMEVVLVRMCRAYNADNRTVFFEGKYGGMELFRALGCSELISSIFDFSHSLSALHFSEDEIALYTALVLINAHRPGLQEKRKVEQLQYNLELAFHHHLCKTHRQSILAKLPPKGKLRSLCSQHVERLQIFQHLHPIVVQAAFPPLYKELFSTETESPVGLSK
Peroxisome proliferator-activated receptor alpha (Homo sapiens), sequence (Q07869 whole entry, looked up): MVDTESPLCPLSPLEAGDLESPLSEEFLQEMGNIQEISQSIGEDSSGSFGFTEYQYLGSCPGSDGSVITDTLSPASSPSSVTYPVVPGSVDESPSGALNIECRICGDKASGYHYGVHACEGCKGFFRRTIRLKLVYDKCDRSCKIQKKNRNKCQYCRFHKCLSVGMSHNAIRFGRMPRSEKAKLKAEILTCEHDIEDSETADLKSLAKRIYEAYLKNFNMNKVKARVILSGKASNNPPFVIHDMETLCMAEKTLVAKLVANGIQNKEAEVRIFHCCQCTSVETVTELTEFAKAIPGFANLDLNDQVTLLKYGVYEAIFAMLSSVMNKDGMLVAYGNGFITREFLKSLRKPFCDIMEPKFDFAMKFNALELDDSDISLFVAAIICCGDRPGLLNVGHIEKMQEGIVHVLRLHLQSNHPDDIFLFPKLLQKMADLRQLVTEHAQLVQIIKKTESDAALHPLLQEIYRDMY
Tyrosine-protein kinase Yes (Homo sapiens), sequence (P07947 whole entry, looked up): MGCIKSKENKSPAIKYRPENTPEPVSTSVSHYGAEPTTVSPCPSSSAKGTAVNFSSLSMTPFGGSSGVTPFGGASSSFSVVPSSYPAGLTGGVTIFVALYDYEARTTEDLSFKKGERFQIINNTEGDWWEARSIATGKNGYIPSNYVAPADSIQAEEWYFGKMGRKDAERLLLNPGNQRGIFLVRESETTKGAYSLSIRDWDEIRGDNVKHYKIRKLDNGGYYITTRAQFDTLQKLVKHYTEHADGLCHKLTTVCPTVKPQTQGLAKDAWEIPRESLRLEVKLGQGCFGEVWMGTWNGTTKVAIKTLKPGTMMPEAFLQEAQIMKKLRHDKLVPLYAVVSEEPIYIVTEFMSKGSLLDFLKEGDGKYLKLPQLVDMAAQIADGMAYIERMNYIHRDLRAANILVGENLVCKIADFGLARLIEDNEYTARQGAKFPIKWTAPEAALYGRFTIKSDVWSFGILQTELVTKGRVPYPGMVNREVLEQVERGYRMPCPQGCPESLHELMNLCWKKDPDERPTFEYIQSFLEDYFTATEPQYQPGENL

On to `C[C@H](CCC(=O)O)[C@H]1CC[C@H]2[C@@H]3[C@H](O)C[C@@H]4C[C@H](O)CC[C@]4(C)[C@H]3C[C@H](O)[C@]12C`, for which the activation is -0.745% (inactive) in experiment [1] and -1.36% (inactive) in experiment [4]. For the same molecule, the Potency entry in experiment [2], in [3] and in experiment [6] was “inactive” in each case. For the same molecule, the max response in experiment [5] is 0.161% (inactive).
With `Nc1ccc(N=Nc2ccccc2)c(N)n1`, the activation in experiment [1] is -0.825% (inactive). Besides, the Potency in [2] was 16.8 µM (active); in experiment [4] it was 39.8 µM (active) and 44.7 µM (active). Also, in experiment [5], the max response is -8.45% (inactive) and -6.87% (inactive). In addition, in experiment [6], the Potency result is “inactive”.
Regarding `Nc1ncnc2c1ncn2[C@H]1CC[C@@H](CO)O1`, the activation in experiment [1] was -1.92% (inactive); in [4], 3.83% (inactive) and -0.699% (inactive). In addition, the Potency entry in experiment [2], in [3], in [7] and in experiment [6] was “inactive” each time. Moreover, in [5], the max response was -1.88% (inactive) and -2.98% (inactive).
`CC(C)(C)CC(C)(C)c1ccc(OCCO)cc1`: the values for the activation in [1] and in experiment [4] were 0.716% (inactive) and 2.97% (inactive), respectively. For the same molecule, in experiment [3], the Potency entry was “inactive”. In addition, the max response in experiment [5] is 20.4% (inactive). Besides, the Potency in experiment [6] was 42.2 µM (active).
Consider `CO[C@H]1C[C@@H]2CC[C@@H](C)[C@@](O)(O2)C(=O)C(=O)N2CCCC[C@H]2C(=O)O[C@H]([C@H](C)C[C@@H]2CC[C@@H](OC(=O)C(C)(CO)CO)[C@H](OC)C2)CC(=O)[C@H](C)/C=C(\C)[C@@H](O)[C@@H](OC)C(=O)[C@H](C)C[C@H](C)/C=C/C=C/C=C/1C`, for which the outcome in experiment [8] and in [9] was inactive.
`CC(C)CCCCCCc1ccc(O)cc1`: in experiment [4], the activation was 0.323% (inactive).
Consider `Cc1ccc(S(=O)(=O)NCl)cc1`, for which the activation in [4] is -2.28% (inactive). In addition, the max response in [5] was -0.128% (inactive).
Take `OC[C@H]1O[C@@](CO)(O[C@H]2O[C@H](CO)[C@@H](O)[C@H](O)[C@H]2O)[C@@H](O)[C@@H]1O`: the activation in experiment [1] was -1.26% (inactive); in experiment [4], 1.69% (inactive). Moreover, the max response in experiment [5] is 0.569% (inactive).
